Cycloheximide cs: counter-screen for Shiga toxin inhibitors: cycloheximide protein synthesis inhibition | cell reporter, cycloheximide protein synthesis inhibition counterscreen | max response, % | 12% of 300,000 active | AID 2314; in the data active = max response mostly above about 13%, no sharp cut-off; inactive = mostly below about 14%; also: read at 38.3 µM for the half of the compounds with a filed dose; 0% is about no effect
Shiga inhibitor: inhibitors of Shiga toxin in Vero cells; Vero cells, Shiga toxin protein synthesis inhibition reporter; inhibition, % at 38.7 µM; 9.2% of 290,000 active; in the data active = inhibition mostly above about 28%, no sharp cut-off; inactive = mostly below about 43%; also: 0% is about no effect
TbPYK inhibitor: blocks Trypanosoma brucei pyruvate kinase; Q57TT1; Potency, µM (top dose mostly 76.8 µM), for inactives: at the top dose activity, negative = inhibition, hits mostly inhibitors; TbPYK enzyme, Kinase-Glo Plus ATP luminescence, 45 min; 0.12% of 410,000 active; also: potency is read from the fitted curve at half-maximal effect; % is scaled to controls: 0 for no effect and ±100 for the full control effect; nearly all actives have a fitted effect of over 50% in size
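ADP (130 uM final) triggers the TbPYK reaction after compound addition; incubation is 45 min at room temperature. Kinase-Glo Plus is then added and luminescence imaged. Normalized data are fitted to concentration-effect curves.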
Giardia FBPA inh: blocks Giardia fructose-bisphosphate aldolase activity; purified Giardia FBPA; Potency, µM (highest dose often 59.6 µM), for inactives: at the highest dose activity, negative = inhibition, hits mostly inhibitors; 0.71% of 290,000 active; also: potency is read from the fitted curve at half-maximal effect; % is scaled to controls: 0 for no effect and ±100 for the full control effect; nearly all actives have a fitted effect of over 55% in size
Target sequence (A8B2U2 whole entry, looked up): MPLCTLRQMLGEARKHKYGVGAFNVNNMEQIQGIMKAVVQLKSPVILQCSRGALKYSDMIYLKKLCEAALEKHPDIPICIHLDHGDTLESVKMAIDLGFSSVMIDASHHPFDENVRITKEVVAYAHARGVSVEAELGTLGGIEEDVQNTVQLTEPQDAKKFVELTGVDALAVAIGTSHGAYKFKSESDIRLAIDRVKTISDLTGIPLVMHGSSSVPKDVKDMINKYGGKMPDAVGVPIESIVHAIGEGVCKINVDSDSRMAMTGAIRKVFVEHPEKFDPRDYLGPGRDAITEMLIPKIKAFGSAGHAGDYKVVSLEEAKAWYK
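40 nM FBPA preincubated 10 min at RT with compound (up to 57.5 uM final), then substrate plus GAPDH/TPI/NAD/arsenate coupling and diaphorase/resazurin added. Fluorescence read after 20 min at RT, 525/598 nm.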
Sm TGR block: S. mansoni TGR enzyme inhibition; Q962Y6; purified TGR, DTNB reduction, TNB absorbance 405 nm; Potency, µM (top dose mostly 114 µM), without a hit: at the highest dose activity change, negative = inhibition, hits mostly inhibitors; 3% of 360,000 active; also: potency is read from the fitted curve at half-maximal effect; % is scaled to controls: 0 for no effect and ±100 for the full control effect; nearly all actives have a fitted effect of over 60% in size
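TGR 20 nM + NADPH 100 uM (dispensed conc.), cpd preinc 15 min RT; start with NADPH (500 uM addition) then DTNB (15 mM addition). Kinetic TNB absorbance, 405 nm filter. Four-parameter Hill fit across titration.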
LmPK inh: inhibitors of Leishmania mexicana pyruvate kinase; Q27686; AID 1721; 0.37% of 290,000 active; Potency, µM (titrated, usually from 57.5 µM), for the others: top-dose activity change, negative = inhibition, usual class: inhibitors; purified LmPK, Kinase-Glo ATP luminescence, 1 h; also: potency is read from the fitted curve at half-maximal effect; % is scaled to controls: 0 for no effect and ±100 for the full control effect
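Pyruvate kinase activity monitored as ATP production (luciferase luminescence). Conditions: 0.1 nM enzyme, 0.5 mM PEP, 0.1 mM ADP, 1 h, RT; normalized against uninhibited and no-enzyme wells.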
* hit, by the source's call; ? = inconclusive; · = no result given; [ ] = remark or other dose. This is one part of a sample in which hits are shown more often than they occur. Unless noted, calls follow the shape of the dose curve; as a rule, active = well fitted curve in the direction sought with a large enough effect; inconclusive = small, poorly fitted or top-dose-only effect, or another doubt; inactive = no such curve, though single readings can be large; an effect the other way counts as inactive or inconclusive.

SMILES	Cycloheximide cs	Shiga inhibitor	TbPYK inhibitor	Giardia FBPA inh	Sm TGR block	LmPK inh
COc1ccc(-c2noc(CCC(=O)NCc3ccc(OC)cc3OC)n2)cc1	·	·	0.5%	·	1.8%	·
CC(C(=O)N1c2ccc(F)cc2CCC1C)N1C(=O)c2ccccc2C1=O (stereo not given)	-1.8	4.4	1.5%	0.0%	-3.0%	2.8%
O=C(/C=C/c1ccc2c(c1)OCCCO2)c1ccccc1O	77.9*	170.6*	-9.7%	2.2%	-2.7%	?
CC(=O)Oc1ccccc1N(C(C)=O)S(=O)(=O)c1ccc2ccccc2c1	11.1	23.1	-5.7%	-1.0%	-3.3%[57.1 µM]	-7.1%
O=C(Nc1nccs1)c1cc(-c2ccco2)nc2ccccc12	-1.2	-4.1	-1.6%	-13.2%	56.2µM*	0.3%
Cc1ccc(NC(=O)Nc2cccc(F)c2)nc1	26.2*	21.3	0.9%	5.4%	-7.2%	-7.7%
CCCCC1CCC(c2nc(-c3ccccn3)no2)CC1 (stereo not given)	56.5*	177.9*	2.4%	4.5%	-2.5%	-9.7%
O=C1CC(N2CCOCC2)C(=O)N1c1ccc(Cl)cc1 (stereo not given)	-4.1	-5.6	-6.4%	1.5%	22.4µM*	0.6%
COc1cccc(CNC(=O)CCc2c(C)nc3c4c(C)cc(C)nc4nn3c2C)c1	·	·	-3.5%	·	-5.1%	·
Cc1ccc(-c2c(C(=O)NCCc3ccccc3)oc(=O)c3ccccc23)cc1	1.8	-5.7	-17.1%	·	2.1%	·
C(=NN=Cc1c[nH]c2ccccc12)c1c[nH]c2ccccc12	·	·	3.6%	·	·	·
CCNc1c([N+](=O)[O-])ncn1C	-3.8	31.0	-11.0%	2.1%	4.1%	-9.5%
O=C(CSc1nnc(-c2ccco2)o1)c1ccccc1	32.9*	65.6	-11.7%	-14.2%	25.1µM*	-2.2%
CCOC(=O)c1ccc(N/C=C/C(=O)c2ccccc2)cc1	42.9*	53.8*	-14.8%	?	-2.3%	2.0%
COc1ccc(N(CC(=O)NCc2cccs2)S(=O)(=O)c2ccc(C(C)=O)cc2)cc1	·	·	-10.6%	·	·	·
Nc1cc(=O)[nH]c(SCCOc2ccccc2)n1	11.2	51.4	-17.1%	-12.0%	·	-4.3%
COc1ccc(OCCCC(=O)Nc2nccs2)cc1	12.7*	20.3	-18.3%	1.0%	0.7%	-1.1%

Compound activity deposited in PubChem BioAssay by National Center for Advancing Translational Sciences (NCATS).
